Unmarked numbers belong to inactive results. Records with an inconclusive call do not appear. Activity calls are given as the source filed them. Unless noted, calls come from the whole dose curve; as a rule, active = well fitted curve in either direction with a large enough effect (not every such curve was filed as active); inconclusive = small, poorly fitted or top-dose-only effect, or another doubt; inactive = flat fitted curve, though single readings scatter.
Tests used:
[1] = target: Lysosomal acid glucosylceramidase (Homo sapiens) (UniProt P04062); assay: Glucocerebrosidase-p2 (AID 348; in the data active = potency below about 10 µM; note: potency is the fitted concentration of half-maximal effect); settings: purified GBA, blue fluorogenic substrate, 40 min
Lysosomal acid glucosylceramidase (Homo sapiens), sequence (P04062 whole entry, looked up): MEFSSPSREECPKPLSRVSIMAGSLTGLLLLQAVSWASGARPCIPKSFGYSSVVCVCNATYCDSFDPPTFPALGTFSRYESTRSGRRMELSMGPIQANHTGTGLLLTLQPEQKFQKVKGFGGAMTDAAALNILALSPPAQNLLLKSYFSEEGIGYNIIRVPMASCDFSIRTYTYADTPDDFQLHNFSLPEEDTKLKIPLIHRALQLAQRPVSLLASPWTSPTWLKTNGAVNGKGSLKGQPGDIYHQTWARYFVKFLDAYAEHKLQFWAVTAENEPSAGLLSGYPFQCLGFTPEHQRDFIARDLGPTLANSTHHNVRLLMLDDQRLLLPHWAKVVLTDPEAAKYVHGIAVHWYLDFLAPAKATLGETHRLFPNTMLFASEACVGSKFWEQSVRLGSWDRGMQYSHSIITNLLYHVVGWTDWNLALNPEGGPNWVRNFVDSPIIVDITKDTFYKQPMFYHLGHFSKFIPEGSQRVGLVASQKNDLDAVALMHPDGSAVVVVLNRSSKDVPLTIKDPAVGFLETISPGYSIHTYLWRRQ
Summary of the method: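 Compounds titrated from 0.6 nM upwards against 0.2 nM enzyme in pH 5.9 citric acid/KH2PO4, taurocholate, tween-20; blue fluorogenic substrate 80 uM, 40 min room temperature, stopped and read Ex 365/Em 440 for AC50.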

[2] = AP1 Signaling Pathway (AID 357); settings: ME-180 AP-1-bla reporter, EGF-induced, beta-lactamase ratio, 5 h; at 7.69 µM (top of the series) unless noted;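 note: ME-180 reporter cells stimulated with EGF at its EC50 level; % is set by controls: 0 for no effect and ±100 for the full control effect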
Summary of the method: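 AP-1-bla ME-180 cells, Opti-MEM + 0.5% dialyzed FBS, plated overnight 37 °C. Cpd titration + EC50 EGF, 5 h 37 °C. CCF4 2.5 h RT; ex 405, em 460/530 ratio → %activity, AC50.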

[3] = NFAT Signaling Pathway (AID 444); settings: Jurkat NFAT-bla M1, carbachol, beta-lactamase ratio, 5 h; at 7.69 µM (top of the series) unless noted;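 note: carbachol stimulus at about its EC50 of 1 µM final; % is set by controls: 0 for no effect and ±100 for the full control effect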
Summary of the method: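 Jurkat cells with NFAT-driven β-lactamase reporter and co-expressed M1 receptor, stimulated with carbachol (final 1 uM, ~EC50), compound titration, 5 h at 37 °C. CCF4 loaded 1 h at RT; 460/530 nm ratio gave %activity and AC50.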

[4] = Stat Signaling Pathway (AID 446); settings: ME-180 SIE beta-lactamase reporter, IL-6 stimulated, 5 h; at 7.69 µM (top of the series) unless noted;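 note: ME-180 cervical cancer cells given 40 pM IL-6 alongside compound; SIE-controlled beta-lactamase reporter measured as 460/530 nm FRET emission ratio; % is set by controls: 0 for no effect and ±100 for the full control effect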
Summary of the method: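 Reporter line: ME-180 cervical carcinoma, SIE-beta-lactamase. Treatment: compound with 40 pM IL-6, 5 hrs, 37 C, in low-serum OPTI-MEM with 10 mM HEPES pH 7.3. Detection: 460/530 nm fluorescence.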

[5] = target: Glucocorticoid receptor (Homo sapiens) (UniProt P04150); assay: GR-GFP Redistribution (AID 450;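 active = compounds whose dose series gives a full or clear partial fitted curve of increased nuclear translocation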; note: potency is the fitted concentration of half-maximal effect); settings: U2OS GR-GFP nuclear translocation, laser cytometry, 2 h
Glucocorticoid receptor (Homo sapiens), sequence (P04150 whole entry, looked up, the tested form may be a part): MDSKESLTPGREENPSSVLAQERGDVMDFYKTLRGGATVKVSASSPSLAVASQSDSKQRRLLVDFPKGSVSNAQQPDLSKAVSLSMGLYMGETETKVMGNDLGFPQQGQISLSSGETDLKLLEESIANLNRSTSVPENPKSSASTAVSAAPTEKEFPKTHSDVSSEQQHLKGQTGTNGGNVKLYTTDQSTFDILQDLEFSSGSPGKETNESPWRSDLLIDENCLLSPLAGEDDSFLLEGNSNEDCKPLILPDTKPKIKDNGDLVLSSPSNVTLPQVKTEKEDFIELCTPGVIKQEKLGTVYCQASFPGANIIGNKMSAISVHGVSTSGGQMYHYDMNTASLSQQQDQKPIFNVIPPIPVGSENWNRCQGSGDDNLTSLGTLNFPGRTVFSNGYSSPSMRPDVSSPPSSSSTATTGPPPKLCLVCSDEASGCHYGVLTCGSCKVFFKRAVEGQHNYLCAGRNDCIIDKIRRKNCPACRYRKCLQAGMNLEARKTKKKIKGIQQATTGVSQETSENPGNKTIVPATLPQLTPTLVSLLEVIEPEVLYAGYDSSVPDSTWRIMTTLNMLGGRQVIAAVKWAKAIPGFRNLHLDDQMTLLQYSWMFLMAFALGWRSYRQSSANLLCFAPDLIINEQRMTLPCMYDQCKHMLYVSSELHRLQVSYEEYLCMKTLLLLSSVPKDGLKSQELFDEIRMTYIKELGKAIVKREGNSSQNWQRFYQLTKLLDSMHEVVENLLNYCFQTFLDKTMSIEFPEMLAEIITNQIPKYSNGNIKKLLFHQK

[6] = target: Glucocorticoid receptor (Homo sapiens) (UniProt P04150); assay: GR-EFC Redistribution (AID 451; calls by dose curve; note: potency is the fitted concentration of half-maximal effect); settings: CHO-K1 GR-EFC translocation, beta-gal luminescence, 2 h
Summary of the method: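 CHO-K1 cells expressing nuclear EA and GR-ED fragments of b-gal; compounds titrated up to 46 uM final, 2 h at 37 C. GR nuclear translocation read as complemented b-gal luminescence after 1 h RT detection.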

[7] = target: Mitogen-activated protein kinase 10 (Mus musculus) (UniProt Q61831); assay: JNK3 AlphaScreen Assay (AID 530); settings: JNK3 lysate, c-Jun phosphorylation; series mostly up to 11.4 µM;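 note: kinase came from lysate of stimulated human HepG2 cells; signal reports phosphorylation of biotinylated GST-cJun 1-79 at Ser73 with 10 µM ATP; % is set by controls: 0 for no effect and ±100 for the full control effect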
Summary of the method: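 qHTS format: compounds tested as titrations against IL-1beta/TNF-alpha-activated HepG2 lysate JNK3 with biotin-GST-cJun substrate and 10 uM ATP at room temperature. Loss of anti-phospho-cJun AlphaScreen signal indicates inhibition.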

[8] = target: 3',5'-cyclic-AMP phosphodiesterase 4B (Homo sapiens) (UniProt Q07343); assay: qHTS Assay for Inhibitors of PDE-IV (AID 607; active = well fitted activation curve with a large enough effect in the main read-out, with a control signal flat, not every such curve was filed as active; note: % of control where 0% means no effect); settings: HEK293 ACTOne CNG channel cells, membrane potential fluorescence; series mostly up to 22.9 µM
3',5'-cyclic-AMP phosphodiesterase 4B (Homo sapiens), sequence (Q07343 whole entry, looked up): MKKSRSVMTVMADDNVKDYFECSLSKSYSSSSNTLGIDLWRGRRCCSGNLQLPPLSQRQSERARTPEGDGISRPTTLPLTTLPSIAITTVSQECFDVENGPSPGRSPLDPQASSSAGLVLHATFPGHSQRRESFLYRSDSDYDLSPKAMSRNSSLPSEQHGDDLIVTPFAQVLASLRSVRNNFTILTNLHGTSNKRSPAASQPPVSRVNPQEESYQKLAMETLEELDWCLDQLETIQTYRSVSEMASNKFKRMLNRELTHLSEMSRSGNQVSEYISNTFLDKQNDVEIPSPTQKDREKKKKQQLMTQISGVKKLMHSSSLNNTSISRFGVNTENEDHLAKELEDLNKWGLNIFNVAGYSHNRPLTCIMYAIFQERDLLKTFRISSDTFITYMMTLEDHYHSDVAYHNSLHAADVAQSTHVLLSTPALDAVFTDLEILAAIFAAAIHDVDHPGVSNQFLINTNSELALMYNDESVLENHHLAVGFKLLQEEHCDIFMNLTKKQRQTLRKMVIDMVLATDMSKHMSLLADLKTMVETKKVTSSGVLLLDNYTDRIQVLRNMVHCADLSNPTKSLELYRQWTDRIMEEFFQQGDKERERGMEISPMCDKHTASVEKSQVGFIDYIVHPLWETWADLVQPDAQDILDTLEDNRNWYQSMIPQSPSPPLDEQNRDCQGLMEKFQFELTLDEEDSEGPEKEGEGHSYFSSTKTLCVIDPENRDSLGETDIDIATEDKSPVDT
Summary of the method: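 Cell-based read-out of cAMP via a modified cyclic nucleotide-gated channel and membrane potential dye (535/590 nm) in HEK293 cells expressing PDE4 endogenously. Compounds tested up to 22.9 uM final; 100 uM RO 20-1724 reference.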

| Compound | Potency [1] [µM] | activity change, negative = inhibition [2] [%] | activity change, negative = inhibition [3] [%] | activity, negative = inhibition [4] [%] | Potency [5] | Potency [6] [µM] | Potency [7] | Potency [8] |
| --- | --- | --- | --- | --- | --- | --- | --- | --- |
| C[N+]1(CCN=C=NC2CCCCC2)CCOCC1 | > 11.4 | 9.01 | -4.19 | -0.107 | > 46 µM | > 9.22 | inactive | inactive |
| N[C@@H](CSC1(c2ccc(Cl)cc2)c2ccccc2-c2ccccc21)C(=O)O | > 11.4 | -8.46 | 10.1 | -2.38 | > 46 µM | > 9.22 | inactive | inactive |
| O=C(O)Cc1cccc2c(=O)cc(-c3ccccc3)oc12 | > 11.4 | -1.49 | -5.58 | -3.42 | > 46 µM | > 9.22 | inactive | inactive |
| Cc1nc([N+](=O)[O-])cn1-c1nc2ccccn2c1[N+](=O)[O-] | > 11.4 | 2.55 | -3.74 | 4.02 | > 46 µM | > 9.22 | inactive | inactive |
| NCCNC[C@H](O)CO | > 11.4 | -9.92 | 7.58 | 3.6 | > 46 µM | > 9.22 | inactive | inactive |
| Nc1c(S(=O)(=O)O)cc(S(=O)(=O)O)c2ccc(N=Nc3ccccc3)c(O)c12 | > 11.4 | 1.28 | -3.14 | -2.56 | 2.59 µM (active) | > 9.22 | inactive | inactive |
| CNC/C(Cl)=N/S(=O)(=O)c1ccc(C)cc1 | > 11.4 | -4.53 | 8.45 | 2.28 | > 46 µM | > 9.22 | inactive | inactive |
| COc1cc(C(=O)O)c([N+](=O)[O-])c(OC)c1OC | > 11.4 | 4.41 | 3.25 | 0.596 | > 46 µM | > 9.22 | inactive | inactive |
| O=C(O)/C(Cc1ccc([N+](=O)[O-])cc1)=N/O | > 11.4 | 3.45 | -0.295 | 7.71 | > 46 µM | > 9.22 | inactive | inactive |
| O=C(O)c1nnsc1-c1ccc(-c2snnc2C(=O)O)cc1 | > 11.4 | -0.0507 | 18.7 | -0.666 | > 46 µM | > 9.22 | inactive | inactive |
| Cc1ccc(S(=O)(=O)N=Nc2c(O)[nH]c3cc(O)c(C(=O)O)cc23)cc1 | > 11.4 | -1.74 | 7.79 | 0.979 | > 46 µM | > 9.22 | inactive | inactive |
| O=C(O)CCn1cnc2c(=S)nc[nH]c21 | > 11.4 | -2.08 | 1.47 | -0.455 | > 46 µM | > 9.22 | inactive | inactive |
| NC(N)=NCCCC(=O)O | > 11.4 | -2.56 | 13.2 | 4.79 | > 46 µM | > 9.22 | inactive | inactive |
| COc1nc(Cl)nc(Cl)c1Cl (tested in a mixture with another compound) | > 11.4 | 2.89 | 3.88 | 7.12 | > 46 µM | > 9.22 | inactive | inactive |
| O=C(O)c1ccc(C(=O)O)c(C(=O)Nc2ccc3c(c2)Cc2ccccc2-3)c1 | > 11.4 | 5.18 | 4.14 | -0.756 | > 46 µM | > 9.22 | inactive | inactive |
| N=C(CC(=O)Nc1ccccn1)c1ccccc1 | > 11.4 | 3.96 | 28.4 | 5.02 | > 46 µM | > 9.22 | inactive | inactive |
| O=C(O)C/C=C\CC(=O)O | > 11.4 | -4.27 | 2.57 | 1.96 | > 46 µM | > 9.22 | inactive | inactive |

| Compound | Potency [1] [µM] | activity change, negative = inhibition [2] [%] | activity change, negative = inhibition [3] [%] | activity, negative = inhibition [4] [%] | Potency [5] | Potency [6] [µM] | Potency [7] | Potency [8] |
| --- | --- | --- | --- | --- | --- | --- | --- | --- |
| COC(=O)c1cc(-c2ccc3ccccc3c2)[nH]c(=O)c1C#N | > 11.4 | -3.94 | 1.77 | -1.42 | > 46 µM | > 9.22 | inactive | inactive |
| Nc1ccc(Cc2ccc(N)c(C(=O)O)c2)cc1C(=O)O | > 11.4 | 12.6 | 16.6 | 1.75 | > 46 µM | > 9.22 | inactive | inactive |
| O=C1CC[C@](CCc2nc3ccccc3[nH]2)(c2ccccc2)C(=O)N1 | > 11.4 | 1.26 | 7.74 | 3.31 | > 46 µM | > 9.22 | inactive | inactive |
| C=CCSc1nc2c(N)ncnc2n1[C@@H]1O[C@H](CO)[C@@H](O)[C@@H]1O | > 11.4 | 4.59 | 2.7 | -1.09 | > 46 µM | > 9.22 | inactive | inactive |
| O=C1c2ccccc2C(=O)N1C1(C(=O)NC2(C(=O)O)CCCC2)CCCC1 | > 11.4 | 0.0237 | 10.1 | 0.797 | > 46 µM | > 9.22 | inactive | inactive |
| Cc1nc(-c2ccccc2)c(Cc2ccccc2O)c(=O)[nH]1 | > 11.4 | -9.11 | 4.59 | 0.211 | > 46 µM | > 9.22 | inactive | inactive |
| FC(F)(F)c1cc(NC(=S)N2c3ccccc3-n3cccc3[C@H]2c2cccnc2)cc(C(F)(F)F)c1 | > 11.4 | -2.69 | 16.9 | -5.05 | > 46 µM | > 9.22 | inactive | inactive |
| O=C1OC(c2ccc(O)c(-c3ccccc3)c2)(c2ccc(O)c(-c3ccccc3)c2)c2c(Cl)c(Cl)c(Cl)c(Cl)c21 | > 11.4 | 10.7 | 19.3 | 5.56 | > 46 µM | > 9.22 | inactive | inactive |
| Cc1cc(Cl)ccc1OCC(=O)Oc1c(Cl)c(Cl)c(Cl)c(Cl)c1Cl | > 11.4 | 0.808 | -13.6 | -0.45 | > 46 µM | > 9.22 | inactive | inactive |
| CN(C)CN1C(=O)S/C(=C2/C(=O)N(CN(C)C)c3ccccc32)C1=O | > 11.4 | -4.12 | 9.46 | -0.139 | > 46 µM | > 9.22 | inactive | inactive |
| CC1=NNC(=S)NCCCN2CCN(CCCNC(=S)NN=C(C)C=NNC(=S)NCCCN3CCN(CCCNC(=S)NN=C1)CC3)CC2 | > 11.4 | 4.7 | 5.96 | -0.247 | > 46 µM | > 9.22 | inactive | inactive |
| O=C(O)/C(Cc1cn[nH]n1)=N\O | > 11.4 | 16.4 | 0.206 | 1.63 | > 46 µM | > 9.22 | inactive | inactive |
| CC(C)C1=C[C@@]23CC[C@@H]4[C@](C)(CCC[C@@]4(C)C(=O)O)[C@@H]2C[C@@H]1[C@@H](C(=O)O)[C@@H]3C(=O)O | > 11.4 | 1.99 | 4.67 | 5.23 | > 46 µM | > 9.22 | inactive | inactive |
| CC(=O)Nc1nc2ncc(C=O)nc2c(=O)[nH]1 | > 11.4 | -2.43 | 17.3 | 5.76 | > 46 µM | > 9.22 | inactive | inactive |
| NC(=O)C/C=C\CC(N)=O | > 11.4 | 1.15 | 10.3 | -3.27 | > 46 µM | > 9.22 | inactive | inactive |
| N#CCCn1c(=O)c(-c2ccccc2)nc2cnc(Oc3ccccc3)nc21 | > 11.4 | -22.6 | -4.58 | 2.8 | > 9.22 µM | > 46 | inactive | inactive |

— PubChem BioAssay (NCATS)
